Data: PubChem BioAssay
Activity calls are given as the source filed them. Unless noted, no stated cut-off is given here; in the data, active means inhibition above about 80%; inactive means the rest.

Columns and labels:
[1] = LFS_MB_P medulloblastoma growth inhibition, cell-based, chromothripsis tumors, cisplatin or BGB combos (AID 1671449); conditions: LFS_MB_P medulloblastoma cells;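 further: cells exposed for 96 hours; 0% = vehicle DMSO and 100% = killing by high DMSO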
[2] = HDN33 neuroblastoma growth inhibition, cell-based, chromothripsis tumors, cisplatin or BGB combos (AID 1671450); conditions: HDN33 neuroblastoma cells, stronger effect = higher value;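 further: cells exposed to compound for four days; 0% = vehicle DMSO and 100% = cell killing by high DMSO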
[3] = ICB984 medulloblastoma cell growth inhibition, synergistic combos for chromothripsis tumors, cisplatin or BGB combos (AID 1671451; call rule not given here;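 further: cells exposed for 96 hours before readout; 0% = vehicle DMSO and 100% = killing by high DMSO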); conditions: ICB984 medulloblastoma cells, drug combinations, stronger effect = higher value
[4] = LFS_MB_1R medulloblastoma cell growth inhibition, synergistic combos for chromothripsis tumors, cisplatin or BGB combos (AID 1671452); conditions: LFS_MB_1R medulloblastoma cells, stronger effect = higher value;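 further: cells exposed for 96 hours before readout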
[5] = HTB85 osteosarcoma cell growth inhibition, synergistic combos for chromothripsis tumors, BGB or cisplatin IC20 combos (AID 1671453); conditions: HTB85 osteosarcoma cells, drug combinations, stronger effect = higher value;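 further: cells exposed for 96 hours before readout; 0% = vehicle DMSO and 100% = high DMSO killing control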
[6] = CRL2098 osteosarcoma cell growth inhibition, synergistic combos for chromothripsis tumors, BGB or cisplatin IC20 combos (AID 1671454); conditions: CRL2098 osteosarcoma cells, drug combinations, stronger effect = higher value;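 further: cells exposed for 96 h before readout; 0% = vehicle DMSO and 100% = killing by high DMSO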
[7] = HD-MB03 medulloblastoma cell growth inhibition, synergistic combos for chromothripsis tumors, BGB or cisplatin IC20 combos (AID 1671455; in the data active means inhibition above about 83%;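 further: 0% = vehicle DMSO and 100% = high DMSO as cytotoxic control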); conditions: HD-MB03 medulloblastoma cells, stronger effect = higher value
[8] = UWB1.289 ovarian carcinoma cell growth inhibition, synergistic combos for chromothripsis tumors, BGB or cisplatin combos (AID 1671456); conditions: UWB1.289 ovarian carcinoma cells, stronger effect = higher value;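 further: cells exposed to compound for four days; 0% = vehicle DMSO and 100% = killing by high DMSO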
[9] = LFS_MB_2R medulloblastoma cell growth inhibition, synergistic combos for chromothripsis tumors, cisplatin combos (AID 1671457); conditions: LFS_MB_2R medulloblastoma cells, stronger effect = higher value;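 further: cells exposed to compound for four days before readout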
[10] = MDA-MB-436 breast carcinoma cell growth inhibition, synergistic combos for chromothripsis tumors, BGB or cisplatin combos (AID 1671458; call rule not given here;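 further: cells exposed for 96 hours; 0% = vehicle DMSO and 100% = killing by high DMSO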); conditions: MDA-MB-436 breast carcinoma growth inhibition, drug combinations, stronger effect = higher value
[11] = UWB1.289_BRCA1 ovarian cancer growth, cell-based, BGB or cisplatin combinations (AID 1671459); conditions: UWB1.289 BRCA1 ovarian carcinoma, drug combinations, stronger effect = higher value
[12] = human astrocyte viability loss, single and combined drugs, cytotoxicity control for chromothriptic childhood tumor combination screen, cell-based, BGB or cisplatin IC20 combos (AID 1671460); conditions: Human astrocytes, drug combinations, stronger effect = higher value;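 further: cells exposed to compounds for 96 hours before viability readout; 0% = vehicle and 100% = killing control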
[13] = growth inhibition of BT084 medulloblastoma cells, cell-based, ICGC_MB145, cisplatin and BGB IC40 combos (AID 1671461); conditions: drug combinations, stronger effect = higher value;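 further: cells exposed to drugs for 96 hours; 0% = vehicle DMSO and 100% = high DMSO full killing control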
[14] = growth inhibition of RCMB18 medulloblastoma cells, cell-based, cisplatin and BGB IC40 combos (AID 1671462); conditions: stronger effect = higher value;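 further: cells exposed to compound for four days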
[15] = growth inhibition of CRL1545 osteosarcoma cells, cell-based, cisplatin and BGB IC20 combos (AID 1671464); conditions: stronger effect = higher value;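 further: cells exposed to compound for 96 hours before readout; 0% = vehicle DMSO and 100% = high DMSO killing control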
[16] = measured here: combination with BGB IC40, at 0.05 µM
[17] = measured here: with BGB IC20 combination, at 0.5 µM
[18] = measured here: with cisplatin IC20 combination, at 0.5 µM
[19] = measured here: combination with cisplatin, at 0.5 µM
[20] = measured here: combination with cisplatin, at 5 µM

## COc1ccc(-c2nc(-c3cc(C(F)(F)F)cc(C(F)(F)F)c3)n(Cc3ccc(C(N)=O)cc3)c2-c2ccc(OC)cc2)cc1
[1]; at 0.5 µM, stronger effect = higher value
  inhibition: -25% (inactive)
[1]; measured here: combination with BGB IC20, at 0.005 µM
  inhibition: -26.9%
[1]; measured here: combination with BGB IC40, at 0.005 µM
  inhibition: -58.7%
[1]; [16]
  inhibition: -38.9%
[1]; measured here: combination with cisplatin, at 0.5 µM, stronger effect = higher value
  inhibition: -39.3%
[1]; measured here: combination with cisplatin, at 5 µM, stronger effect = higher value
  inhibition: -39.4%
[2]; BGB combo, at 5 µM
  inhibition: -37.8%
[2]; at 0.5 µM
  inhibition: 0.84% (inactive)
[2]; cisplatin combo, at 5 µM
  inhibition: -22.8%
[2]; [17]
  inhibition: 36.9%
[2]; [18]
  inhibition: -4.78%
[2]; single agent, at 5 µM
  inhibition: -31.8%
[3]; BGB IC20 combo, at 0.005 µM
  inhibition: -2.07%
[3]; BGB IC40 combo, at 0.005 µM
  inhibition: -30.8%
[3]; BGB IC40 combo, at 0.05 µM
  inhibition: -25.1%
[3]; at 0.5 µM
  inhibition: -9.24% (inactive)
[3]; cisplatin combo, at 0.05 µM
  inhibition: -31.6%
[3]; cisplatin combo, at 0.5 µM
  inhibition: -14.1%
[3]; cisplatin combo, at 5 µM
  inhibition: -32.9%
[3]; measured here: 5 uM single agent, at 5 µM
  inhibition: -2.84%
[4]; at 0.5 µM
  inhibition: -33.2% (inactive)
[4]; [16]
  inhibition: -28.8%
[4]; [19]
  inhibition: -57.5%
[4]; [20]
  inhibition: -46.5%
[5]; at 0.5 µM
  inhibition: -24.2% (inactive)
[5]; measured here: with BGB IC20, at 0.5 µM
  inhibition: -10.5%
[5]; measured here: with BGB IC20, at 5 µM
  inhibition: -7.08%
[5]; measured here: with cisplatin IC20, at 0.5 µM
  inhibition: -32.4%
[5]; measured here: with cisplatin IC20, at 5 µM
  inhibition: -14.9%
[5]; single agent, at 5 µM
  inhibition: 13.9%
[6]; at 0.5 µM
  inhibition: -66.2% (inactive)
[6]; measured here: combination with BGB at IC20, at 0.5 µM
  inhibition: -72.7%
[6]; measured here: combination with cisplatin at IC20, at 0.5 µM
  inhibition: -56.3%
[7]; at 0.5 µM
  inhibition: -5.54% (inactive)
[7]; measured here: combo with BGB at IC20, at 0.5 µM
  inhibition: -5.38%
[7]; measured here: combo with cisplatin at IC20, at 0.5 µM
  inhibition: 0.332%
[8]; at 0.5 µM
  inhibition: -10.7% (inactive)
[8]; measured here: inhibition with BGB combination, at 0.05 µM
  inhibition: -23.7%
[8]; measured here: inhibition with cisplatin combination, at 0.05 µM
  inhibition: -19.3%
[9]; at 0.5 µM
  inhibition: -16.7% (inactive)
[9]; [19]
  inhibition: -7.64%
[9]; [20]
  inhibition: -13.3%
[10]; at 0.5 µM
  inhibition: -7.79% (inactive)
[10]; measured here: BGB combination, at 0.5 µM
  inhibition: -10.8%
[10]; measured here: BGB combination, at 5 µM
  inhibition: -8.02%
[10]; measured here: cisplatin combination, at 0.5 µM
  inhibition: -12.9%
[10]; measured here: cisplatin combination, at 5 µM
  inhibition: -13.3%
[11]; BGB combination, concentration series, at 5 µM
  inhibition: 4.42%
[11]; at 0.5 µM
  inhibition: -9.42% (inactive)
[11]; cisplatin combination, concentration series, at 5 µM
  inhibition: 7.4%
[12]; at 0.5 µM
  inhibition: 5.71% (inactive)
[12]; measured here: combo with BGB IC20, at 0.5 µM
  inhibition: 1.56%
[12]; measured here: combo with cisplatin IC20, at 0.5 µM
  inhibition: 6.54%
[13]; at 0.5 µM
  inhibition: -7.83% (inactive)
[13]; cisplatin combination, at 0.5 µM
  inhibition: -5.41%
[13]; cisplatin combination, at 5 µM
  inhibition: -208%
[13]; measured here: BGB IC40 combination 0.05 uM, at 0.05 µM
  inhibition: -36.9%
[13]; single agent, at 5 µM
  inhibition: -5.53%
[14]; at 0.5 µM
  inhibition: -23% (inactive)
[14]; cisplatin combo, at 5 µM
  inhibition: -55.8%
[14]; measured here: BGB IC40 combination, at 0.05 µM
  inhibition: -13.9%
[14]; [19]
  inhibition: -29.4%
[14]; single agent, at 5 µM
  inhibition: -12.6%
[15]; at 0.5 µM
  inhibition: 21.1% (inactive)
[15]; [17]
  inhibition: -22.6%
[15]; [18]
  inhibition: 42.1%
[15]; single agent, at 0.05 µM
  inhibition: -21.9%
[15]; single agent, at 5 µM
  inhibition: -24.7%
